Bioassay records from PubChem BioAssay.
B2AR arrestin = qHTS assay of beta-arrestin-biased ligands of beta2-adrenergic receptor. Potency, µM (top dose mostly 46.1 µM), for the others: top-dose activation, most hits filed as activators. AID 492947, 2010. Beta-2 adrenergic receptor (Homo sapiens), P07550. beta-arrestin recruitment to beta2AR, cell-based reporter. hit rate 0.02% among 330,000;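 note: potency is the fitted concentration of half-maximal effect; 0% = DMSO controls and full agonism = EC100 isoproterenol or metaproterenol; nearly all actives have a fitted effect of over 65% in size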
Target sequence (P07550 whole entry, looked up): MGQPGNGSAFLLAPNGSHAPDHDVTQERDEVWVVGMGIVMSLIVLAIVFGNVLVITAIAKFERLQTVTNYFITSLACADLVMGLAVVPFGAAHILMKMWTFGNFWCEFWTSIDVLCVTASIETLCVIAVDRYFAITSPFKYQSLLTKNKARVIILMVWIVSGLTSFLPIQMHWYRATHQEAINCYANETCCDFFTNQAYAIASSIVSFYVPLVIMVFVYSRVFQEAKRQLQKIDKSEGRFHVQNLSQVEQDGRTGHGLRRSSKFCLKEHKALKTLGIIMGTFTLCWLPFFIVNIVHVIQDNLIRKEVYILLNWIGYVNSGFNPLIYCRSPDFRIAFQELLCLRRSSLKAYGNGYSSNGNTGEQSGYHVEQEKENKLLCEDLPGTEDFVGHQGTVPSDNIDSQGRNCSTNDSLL
miR-21 reporter = qHTS Assay for Modulators of miRNAs and/orActivators of miR-21. HeLa miR-21 FLuc reporter, luciferase, 48 h. Potency, µM (doses to about 38.3 µM), inactives show at the highest dose activity change, positive = activation, hits mostly activators. 340,000 tested, under 10 active;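 note: % of control where 0% means no effect; miR-21 action dims this reporter so a rising signal means less miR-21 action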
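Using DMEM plus 10% FBS, HeLa miR-21-FLuc cells are incubated with test compounds (final up to about 40uM) for 48 hours; firefly luciferase signal is then imaged following reagent-mediated lysis.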
FBPA coupling cs = qHTS Assay for Inhibitors of Fructose-1,6-bisphosphate Aldolase from Giardia Lamblia: Coupling assay counterscreen; coupling enzyme system counterscreen, AmpLite Red fluorescence; activity change, negative = inhibition, % at 58.2 µM, hits read low; hit rate 0.67% among 290,000; in the data active = activity change below about -30%; note: % is set by controls: 0 for no effect and ±100 for the full control effect
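First, compound is pin-transferred into glyceraldehyde-3-phosphate coupling-enzyme reagent at 57.5 uM final and held 10 min at RT. Next, substrate, coupling system and AmpLite Red are added. After 20 min RT, fluorescence (525/598 nm) is read.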
uPA surface inh = qHTS for Inhibitors of Cell Surface uPA Generation; cell surface uPA generation assay, qHTS; Potency, µM (top dose mostly 38.3 µM), for the others: top-dose activity change, negative = inhibition, most hits filed as inhibitors; hit rate 0.31% among 330,000; active = well fitted inhibition curve with a large enough effect; inconclusive = small, poorly fitted or top-dose-only effect; inactive = no such curve, though single readings can be large or run the other way; tested in mouse RAW 264.7 cells; note: potency is the fitted concentration of half-maximal effect; % is set by controls: 0 for no effect and ±100 for the full control effect; nearly all actives have a fitted effect of over 55% in size
Giardia killer = Small Molecules that selectively kill Giardia lamblia: qHTS; hit rate 0.15% among 340,000; Giardia lamblia trophozoite viability; activity change, % at 7.66 µM, hits read low; in the data active = activity change below about -80%; inconclusive = between about -30% and that limit;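 note: parasites exposed to compound for two days anaerobically before the ATP read; % is set by controls: 0 for no effect and ±100 for the full control effect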
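Anaerobic 48 hrs incubation at 37 deg C of 100 trophozoites/well with test compounds; ATPLite 1-Step luminescence, 15-30 min RT, reports cellular ATP as viability.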
GALK inh = qHTS Assay for Inhibitors of Human Galactokinase (GALK); Purified GALK, Kinase-Glo residual ATP luminescence; Potency, µM (doses to about 57.5 µM), without a hit: at the highest dose activity change, negative = inhibition, usual class: inhibitors; hit rate 0.007% among 270,000; note: potency is the fitted concentration of half-maximal effect; % is set by controls: 0 for no effect and ±100 for the full control effect
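ATP-depletion format; final 35 uM ATP, 100 uM D-galactose, 5 nM enzyme; pH 8.0 HEPES/Mg2+ buffer; 60 min RT; luminescence read 10 min after detection reagent.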
Starred values were filed as active, the others as inactive; u = inconclusive; x = not tested or not shown; ! = not confirmed by another sample; [ ] = another dose, or the depositor's remark. Only some compounds are listed: those with a hit (about 0.92% of all), similar ones and a draw of the others. Unless noted, calls come from the whole dose curve; as a rule, active = well fitted curve in the direction sought with a large enough effect; inconclusive = small, poorly fitted or top-dose-only effect, or another doubt; inactive = no such curve, though single readings can be large; an effect the other way counts as inactive or inconclusive.

SMILES	B2AR arrestin	miR-21 reporter	FBPA coupling cs	uPA surface inh	Giardia killer	GALK inh
COc1cc(NC(=O)c2cnc(NCc3ccccc3)nc2C)cc(OC)c1OC	0%	17%	-1	-7%	16	x
COC(=O)CCC(=O)OC1(C)C(=O)C=C2C=C(C3CC3)N(CC3CC3)C=C2C1=O (stereo unspecified)	0%	2%	-44*!	0%	8	-1%
Cc1cccc(N2CCN(Cc3ccc([N+](=O)[O-])o3)CC2)c1C	0%	2%	-3	2%	-86*	0%
CCOC(=O)c1c(OCC)[nH]c2c1cc(O)c1ccccc12	0%	21%	-49*	-12%	6	1%
COc1cccc(/C=C/C(=O)NNC(=O)c2ccco2)c1OC	0%	x	x	2.8µM*	u	x
COc1ccc(S(=O)(=O)NCCN2CCOCC2)c(C)c1C	4%	-4%	-2	1%	-16	-3%
O=C(NNc1cc(N2CCOCC2)nc(N2CCOCC2)n1)c1ccc([N+](=O)[O-])cc1	0%	0%	-54*	1%	-2	u
CC(C)CNc1ncnc2oc(-c3ccco3)c(-c3ccco3)c12	x	x	x	x	12	x
C/C(=C\C(=S)Nc1ccccc1)Nc1cccc2ccccc12	-1%	-24%	-49*	-7%	-4	-1%
Cc1oc(/N=C/c2ccccc2O)c(C#N)c1C	-1%	-4%	-16	-6%	6	5%
O=C1Nc2ccc(S(=O)(=O)NCCC3=CCCCC3)c3cccc1c23	0%	-3%	-34*	-2%	-5	-1%
O=S(=O)(Nc1ccccc1O)c1cccc2cccnc12	0%	2%	-17	0%	-15	-3%
CCn1c(C(=O)Nc2c(C)cccc2C)cc2sc(Cl)cc21	x	3%	x	x	x	x
CC1(C)CC2CC(C)(CN2S(=O)(=O)c2cccc(C(=O)OCC(N)=O)c2)C1 (stereo unspecified)	0%	x	x	0%	-14	x
O=C1Nc2ccc(S(=O)(=O)NCCCO)c3cccc1c23	1%	-13%	0	-4%	-10	-5%
COc1cc(C2Nc3ccccc3C(=O)N2Cc2ccco2)cc(OC)c1OC (stereo unspecified)	x	x	x	x	-18	x
O=C(CSc1ccsc1[N+](=O)[O-])NC1CCCC1	0%	-1%	0	-9%	-90*	-1%
CC(=O)c1cccc(NC(=O)c2ccc([N+](=O)[O-])o2)c1	x	x	x	-6%	-88*	x
O=C(Nc1cccc(O)c1)c1cc(-c2ccc3c(c2)OCO3)on1	0%	30%	-2	-17%	-82*	14%
COc1ccc(C(=C2C(=O)Nc3ccccc32)c2ccc(OC)cc2)cc1	x	x	-10	x	x	x
CC(C)c1cc(NC(=O)CCl)on1	0%	28%	1	6.3µM*	7	0%
Cc1ccc(-c2cc3c(nn2)-c2ccccc2C3=O)cc1	0%	29%	-5	-17%	-97*	17%
Cc1ccc(C)c(NC(=O)c2cc3ccccn3n2)c1	0%	-41%	-5	-25%	-20	-2%
COC(=O)/C=C/COc1ccccc1[N+](=O)[O-]	0%	-26%	2	11µM*	-7	11%
CCCOc1cccc(C(=O)Nc2ccc3c(c2)OCCO3)c1	0%	-32%	-1	10µM*	u	-4%
O=C(NC1CCCCC1)c1ccc([N+](=O)[O-])o1	0%	11%	-4	x	-95*	0%
CCOC(=O)c1ccc(Nc2nc(C)cc(C)n2)cc1	0%	-13%	3	4%	22	-3%
COc1cccc(CNc2ncc(C(=O)Nc3cc(OC)c(OC)c(OC)c3)c(C)n2)c1	0%	16%	4	5.6µM*	-2	1%
Oc1ccc(NCc2ccccc2OCc2ccccc2F)cc1	6%	26%	-52*	-11%	-6	4%
Cc1oc2c(c1C(=O)O)C(=O)c1ccccc1C2=O	0%	-7%	-29	-9%	u	6%
